Measurements: PubChem BioAssay (NCI)
About 83,000 compounds went through this panel and 20% of them were active in at least one assay; those are over-represented in the sample as a whole.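 Compound tested at a single concentration for 48 hours in 96-well plates; a percent growth value below 10 was scored as active.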 Active and inactive are the calls of the source.

Tests used:
Experiment in all cases: NCI-60 one-dose screen, 48 h (100 = growth as untreated, 0 = no growth, -100 = all killed)
Settings in all cases: 10 µM unless noted
[1] = tested on: NCI-H23 lung
[2] = tested on: NCI-H226 lung
[3] = tested on: NCI-H322M lung
[4] = tested on: HOP-62 NSCLC
[5] = tested on: NCI-H460 lung
[6] = tested on: HOP-92 NSCLC
[7] = tested on: NCI-H522 lung
[8] = tested on: A549/ATCC NSCLC
[9] = tested on: 786-0 renal
[10] = tested on: COLO 205 colon
[11] = tested on: DU-145 prostate
[12] = tested on: K-562 leukemia
[13] = tested on: MALME-3M melanoma
[14] = tested on: MDA-MB-231 breast
[15] = tested on: RXF 393 renal
[16] = tested on: SF-268 CNS
[17] = tested on: SF-295 CNS
[18] = tested on: SF-539 CNS
[19] = tested on: UACC-257 melanoma
[20] = tested on: M14 melanoma

Measured: growth

COc1cc(C#Cc2ccc(=O)oc2C#Cc2ccccc2)cc(OC)c1OC
active: [12] 4.76%
inactive: [1] 64.8% | [2] 76.6% | [3] 103% | [4] 102% | [5] 84.7% | [6] 112% | [7] 18.2% | [8] 95.7% | [9] 83% | [10] 23.6% | [11] 65.7% | [13] 75.9% | [14] 89% | [15] 78.7% | [16] 43.5% | [17] 96.9% | [18] 110% | [19] 108% | [20] 72.6%

CCOC(=O)C1=C(C)N=C2SC=C(c3ccccc3)N2[C@H]1c1cn[nH]c1-c1ccc(Cl)cc1
active: [6] -1.56% | [7] -56.8% | [13] -27.9%
inactive: [1] 51.2% | [2] 66.4% | [3] 78.7% | [4] 63% | [5] 43.3% | [8] 56.4% | [9] 49.6% | [10] 57.1% | [11] 64.6% | [12] 40.5% | [14] 41.9% | [15] 61.2% | [16] 44.8% | [17] 41% | [18] 44.4% | [19] 52.6% | [20] 47.7%

CCCCCCOC(=O)CC1=C(C)/C(=C/c2[nH]c(-c3ccc[nH]3)cc2OC)N=C1C
active: [1] -29.3% | [2] -30.6% | [4] -37.8% | [5] -23% | [6] -27.7% | [7] -49.5% | [8] -6.96% | [9] -51.8% | [10] -82.9% | [11] 5.68% | [12] -33.6% | [13] -74% | [14] -50.7% | [15] -56.1% | [16] -20.8% | [17] -60.4% | [18] -71.3% | [19] -63.9% | [20] -86.2%
inactive: [3] 11.2%

O=C(NCc1ccccc1O)c1cccc2ccccc12
inactive: [1] 47.8% | [2] 76.7% | [3] 95.9% | [4] 86.5% | [5] 70.3% | [7] 65.8% | [8] 87.4% | [9] 72.7% | [10] 106% | [11] 95.6% | [12] 55.1% | [13] 48.7% | [14] 68.9% | [15] 95.2% | [16] 87.9% | [17] 87.3% | [18] 63.5% | [19] 75.5% | [20] 75.8%
active: [6] -8.54%

CCOC(=O)c1c(NC(=O)CSc2n[nH]c3nc4ccccc4n23)sc(CC)c1C
inactive: [1] 98.6% | [2] 86.7% | [3] 107% | [4] 108% | [5] 106% | [6] 63.6% | [7] 87% | [8] 102% | [9] 98.4% | [10] 114% | [11] 112% | [12] 117% | [13] 138% | [14] 90.3% | [15] 96.1% | [16] 108% | [17] 91% | [18] 111% | [19] 113% | [20] 116%

Nc1c(C(=O)O)cc(Cl)cc1[N+](=O)[O-]
inactive: [1] 90.6% | [2] 96.4% | [3] 103% | [4] 89.7% | [5] 108% | [6] 58.7% | [7] 98.4% | [8] 97.6% | [9] 96.1% | [10] 115% | [11] 108% | [12] 95.2% | [13] 105% | [14] 91.3% | [15] 88.9% | [16] 98% | [17] 109% | [18] 99.7% | [19] 96.8% | [20] 96.8%

CCOC(=O)c1c(NC(=O)c2ccc(OC)cc2)sc2c(CN(C)C)c(O)ccc12
inactive: [1] 90.6% | [2] 101% | [3] 89.6% | [4] 85% | [5] 60% | [6] 25.3% | [7] 75.1% | [8] 74% | [9] 63.4% | [10] 55.3% | [11] 84.3% | [12] 24.1% | [14] 79.1% | [15] 53.6% | [16] 98% | [17] 82.3% | [18] 68.8%
active: [13] -57.5% | [19] -58% | [20] -69.4%
